High-throughput results from PubChem.
Many of the other results were omitted from the sample, so hits are more common in it than they were.
Tb PYK inh: blocks Trypanosoma brucei pyruvate kinase. Potency, µM (top dose mostly 76.8 µM), without a hit: at the highest dose activity, negative = inhibition, actives largely listed as inhibitors. hit rate 0.12% among 410,000. TbPYK enzyme, Kinase-Glo Plus ATP luminescence, 45 min. Q57TT1. AID 624173; also: potency is read from the fitted curve at half-maximal effect; % is scaled to controls: 0 for no effect and ±100 for the full control effect; nearly all actives have a fitted effect of over 50% in size
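Quantitative HTS: titrated library compounds versus trypanosomal pyruvate kinase in TEA buffer (pH 7.2) containing KCl, MgCl2, BSA and Tween-20. Reactions were initiated with ADP, 130 uM final. Kinase-Glo Plus luminescence was read after 45 min at RT.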
CHX counter: affects cycloheximide protein synthesis inhibition readout, counter-screen; cell reporter, cycloheximide protein synthesis inhibition counterscreen; max response, %; hit rate 12% among 300,000; in the data active = max response mostly above about 13%, no sharp cut-off; inactive = mostly below about 14%; also: read at 38.3 µM for the half of the compounds with a filed dose; 0% is about no effect
NS1 function inh: influenza NS1 inhibition; Potency, µM (doses to about 46.1 µM), for the others: top-dose activity, positive = more growth; hit rate 0.4% among 270,000; AID 2326; calls by dose curve; also: potency is read from the fitted curve at half-maximal effect; actives are rising curves; nearly all actives have a fitted effect of over 50% in size
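Recovery from NS1-induced slow growth read by OD600 in budding yeast switched to galactose assay medium (pH 6.0, -URA) at 1:100 dilution. Compound 23 nl per well; the matching strain lacking NS1 serves as control.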
Shiga inhibitor: Shiga toxin inhibition. Vero cells, Shiga toxin protein synthesis inhibition reporter. inhibition, % at 38.7 µM. hit rate 9.2% among 290,000. AID 2315; in the data active = inhibition mostly above about 28%, no sharp cut-off; inactive = mostly below about 43%; also: 0% is about no effect
LmPK inh: inhibitors of Leishmania mexicana pyruvate kinase. Q27686. purified LmPK, Kinase-Glo ATP luminescence, 1 h. Potency, µM (doses to about 57.5 µM), without a hit: at the highest dose activity change, negative = inhibition, usual class: inhibitors. hit rate 0.37% among 290,000; also: potency is read from the fitted curve at half-maximal effect; % is scaled to controls: 0 for no effect and ±100 for the full control effect
Target sequence (Q27686 whole entry, looked up): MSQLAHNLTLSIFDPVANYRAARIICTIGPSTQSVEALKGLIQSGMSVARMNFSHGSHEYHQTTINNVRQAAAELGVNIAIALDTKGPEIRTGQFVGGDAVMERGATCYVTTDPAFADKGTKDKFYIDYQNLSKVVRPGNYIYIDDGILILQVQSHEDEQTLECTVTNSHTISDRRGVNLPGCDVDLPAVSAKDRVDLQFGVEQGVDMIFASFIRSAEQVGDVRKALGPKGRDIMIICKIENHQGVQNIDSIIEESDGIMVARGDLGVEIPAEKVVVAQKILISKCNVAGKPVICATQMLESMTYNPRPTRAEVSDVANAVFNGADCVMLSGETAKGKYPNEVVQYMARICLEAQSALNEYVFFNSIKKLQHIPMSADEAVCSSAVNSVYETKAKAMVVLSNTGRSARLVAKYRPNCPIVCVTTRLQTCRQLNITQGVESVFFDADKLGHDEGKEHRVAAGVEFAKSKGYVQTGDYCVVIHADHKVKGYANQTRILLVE
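qHTS format; LmPK 0.1 nM; substrates PEP 0.5 mM and ADP 0.1 mM. One-hour room-temperature incubation, then coupled luciferase luminescence; 0.5 nM enzyme wells mark activation.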
SARS PLpro yeast-1: blocks SARS-CoV papain-like protease in a yeast assay | Potency, µM (highest dose often 32.9 µM), without a hit: at the highest dose activity, positive = growth rescue, hits mostly activators | hit rate 0.19% among 330,000 | AID 485353 | S. cerevisiae expressing SARS-CoV PLpro, growth rescue; calls by dose curve; also: potency is read from the fitted curve at half-maximal effect; 0% is about no effect; nearly all actives have a fitted effect of over 55% in size
SARS PLpro yeast-2: Validates SARS-CoV PLpro inhibitor hits in yeast | shares compounds with SARS PLpro yeast-1 | yeast expressing SARS-CoV PLpro, growth phenotype rescue | calls only | hit rate 19% among 1,000 | AID 652038; call rule not given here
Numbers without * were called inactive; i = inactive; ? = inconclusive; · = no result given; + = active, no number; ! = not confirmed by another sample. Unless noted, calls follow the shape of the dose curve; as a rule, active = well fitted curve in the direction sought with a large enough effect; inconclusive = small, poorly fitted or top-dose-only effect, or another doubt; inactive = no such curve, though single readings can be large; an effect the other way counts as inactive or inconclusive.

SMILES	Tb PYK inh	CHX counter	NS1 function inh	Shiga inhibitor	LmPK inh	SARS PLpro yeast-1	SARS PLpro yeast-2
COC(=O)Nc1ccc(S(=O)(=O)Nc2ccc(O)cc2)cc1	6.8%	-4.9	10.6%	-4.1	-1.0%	?	i
CCC(C(=O)Nc1ccccc1Cl)n1nc(C)c2c(C)n(-c3ccccc3)nc2c1=O (stereo unspecified)	-4.6%	-12.5	8.2%	-9.2	-1.4%	-0.8%	·
CCN1CCC(N2CCN(c3ccccc3OC)CC2)CC1	1.6%	-2.5	16.9%	-4.5	-5.5%	-5.2%	·
O=C(N/N=C/c1ccccc1OC(F)F)c1cc(-c2ccncc2)nc2ccccc12	-0.1%	-2.7	·	-8.4	4.4%	12.6µM*	+
C=CCN(CC=C)C(=S)NC(=O)/C=C/c1ccccc1	-25.1%	-0.8	16.9%	9.5	1.0%	2.82µM*	i
CCOc1ccc(-c2c(C(=O)N/N=C/c3ccc(OC)cc3)nnn2-c2nonc2N)cc1	4.5%	-0.9	9.8%	-3.0	4.2%	20µM*	i
O=C(N/N=C/C1CC=CCC1)c1ccc(Cl)cc1O (stereo unspecified)	-4.0%	28.0*	-13.5%	51.5	-2.4%	11.2µM*	i
CC(C)(C)c1cc(C(=O)N/N=C/c2ccccc2O)n(-c2ccccc2)n1	1.7%	-6.4	7.3%	-13.4	0.8%	14.1µM*	i
CN1CCc2c(cc(O)c(O)c2Cl)C(c2cccc(Cl)c2)C1 (stereo unspecified)	·	·	16.6%	·	·	·	·
COCCN1C[C@@H](CO)O[C@@H](n2cnc3c(NC4CCCC4)ncnc32)C1	-11.1%	·	·	·	·	·	·
CCOC(=O)N1CCN(S(=O)(=O)c2ccc(C(=O)NNc3nc4cc(C)cc(C)c4s3)cc2)CC1	-6.3%	-3.4	?	-11.9	0.2%	7.94µM*	?
OC1(c2cccc(C(F)(F)F)c2)CCN(Cc2nnnn2CCc2ccccc2)CC1	1.0%	0.6	-11.4%	-5.0	2.4%	?	i
Cc1occc1C(=O)N/N=C/c1ccc(Cl)c([N+](=O)[O-])c1	-10.3%	36.9*	-11.1%	56.4*	-7.2%	?	?
CCOc1ccccc1NC(=S)Nc1ccccc1F	5.5%	5.0	-1.0%	9.7	-0.9%	?	i
COc1cccc(-c2ccc3ncnc(NCc4cc(C)cs4)c3c2)c1	-6.1%	·	·	·	·	6.31µM*!	i
COc1cc(OC)cc(-c2nc3ccccc3c(=O)n2OC(=O)c2ccccc2C)c1	1.4%	6.3	-0.8%	-10.9	1.9%	?	+
Cc1nc(SC(C)C(=O)NCC2CCCO2)c2cc(-c3ccccc3)sc2n1 (stereo unspecified)	-2.8%	·	·	·	·	-7.2%	·
COc1ccccc1N1CCN(C2CCCN(C(=O)CN3CCCCC3=O)C2)CC1 (stereo unspecified)	2.2%	-1.8	-0.6%	3.1	-1.5%	2.1%	·
CN(C(=O)c1ccc(NC(=O)C2CCCN(C(=O)OC(C)(C)C)C2)cc1)C1CCCC1 (stereo unspecified)	-1.5%	·	·	·	·	?	i
Cc1cc(SCC(=O)N/N=C/c2ccc(O)cc2O)c(C)cc1Br	3.0%	-4.1	-84.7%	-14.7	3.2%	10µM*	i
Cc1ccc(OCc2cc(C(=O)N(C)Cc3cc(C4CC4)n[nH]3)no2)cc1C	1.6%	9.1	18.6%	31.9	10.0%	7.1%	·
COC(=O)Cc1c(C)nc2nc(-c3ccc(Cl)cc3)[nH]n2c1=O	-2.0%	-6.0	-0.2%	-8.4	2.7%	?	i
CCCCC(=O)NC(c1ccccc1)c1ccc2cccnc2c1O (stereo unspecified)	-5.1%	-1.5	2.4%	-5.6	1.9%	4.47µM*	i
CCCCCCCCCCCCC/C=C/C(O)C(COP(=O)(O)OCCN)NC(=O)CCCCCCCCCCCCCCCCC (stereo unspecified)	·	-3.8	·	-0.3	·	·	·
CCn1nc(C)c(CNC(=O)C2CCC(=O)N(CCc3ccc(OC)cc3)C2)c1C (stereo unspecified)	-0.7%	-3.9	?	-4.8	5.5%	7.0%	·
SMILES	Tb PYK inh	CHX counter	NS1 function inh	Shiga inhibitor	LmPK inh	SARS PLpro yeast-1	SARS PLpro yeast-2
O=C(CSc1oc(-c2ccc(F)cc2)nc1S(=O)(=O)c1ccc(F)cc1)NCC1CCCO1 (stereo unspecified)	2.8%	3.8	4.1%	-5.0	-1.1%	?	i
Cc1nnc(NC(=O)C23CC4CC(CC(C4)C2)C3)s1	6.4%	-2.8	1.6%	-3.7	1.2%	1.4%	·
O=S(=O)(Nc1ccc2c(c1)OCCO2)c1ccc(F)c(F)c1	-8.4%	-4.6	15.9%	-2.0	-2.0%	6.5%	·
Cc1ccc(-c2nc3ccccn3c2NC(=O)c2ccco2)cc1	-8.0%	-2.7	-6.8%	9.4	-5.4%	?	i
CN1C(=O)/C(=C2/C=CC=CN2C)OC1=S	-1.1%	15.3	-109.5%	28.1	0.2%	?	?
O=c1oc(-c2ccco2)nc2ccccc12	4.2%	9.7	-117.4%	-10.4	-11.9%	-0.8%	·
Cc1cc(/C=N/n2c(COc3ccccc3)nc3ccccc3c2=O)c(O)c([N+](=O)[O-])c1	-6.9%	6.0	-9.3%	51.1	-15.5%	2.51µM*	+
COc1ccccc1NC(=O)c1ccc(C(=O)c2ccccc2)o1	1.8%	9.7	·	27.2	-1.2%	-1.3%	·
C/C(=N\NC(=O)c1cc(-c2cccnc2)nc2ccccc12)c1ccccc1O	-11.9%	11.4*	9.7%	16.5	-4.8%	10µM*	+
CCOc1ccc(CCNC(=O)c2ccc(Cn3c(=O)c4cccn4c4cccnc43)cc2)cc1	0.9%	·	·	·	·	·	·
O=C(NN1CCCC1)NS(=O)(=O)c1ccc(Cl)cc1	-7.3%	·	·	·	·	·	·
Cc1ccc(CNC(=O)C2CCN(C(=O)Nc3ccc(C)cc3)CC2)cc1	-0.8%	22.6	20.9%	31.0	-1.8%	18.3%	·
Cc1ccc2cccnc2c1N	-2.7%	17.3	·	12.5	8.0%	?	i
O=C(Nc1nnc(S(=O)(=O)N2CCCc3ccccc32)s1)c1ccccc1Cl	-2.5%	·	·	·	·	·	·
O=c1c2ccccc2nc(N/N=C/c2c(O)ccc3ccccc23)n1O	-11.8%	39.9*	21.9%	52.5*	2.6%	12.6µM*	+
CC(O)CC(=O)NOCc1ccccc1 (stereo unspecified)	-2.7%	·	·	·	·	?	i
Cc1ccc(-n2c(=O)c3cccnc3n2CC(=O)Nc2ccc(Br)cc2)cc1C	1.1%	·	·	·	·	·	·
Cc1nc2c(o1)C(=O)c1ccccc1C2=Nc1ccccc1	-1.9%	·	·	·	·	·	·
O=C(O)Cn1c2c(c3ccccc31)CSc1ccc(Cl)cc1-2	-6.9%	-4.0	-42.6%	-16.3	1.1%	-1.3%	·
C#CCSc1nnc(CSc2nc3ccccc3s2)n1-c1ccccc1	-11.0%	10.9	-12.6%	-14.7	3.0%	?	?
CC(=O)c1ccc(NC(=O)c2sc(-n3nc(C)c(Cc4ccccc4)c3C)nc2C)cc1	-1.0%	·	·	·	·	·	·
N#Cc1c(N)nc2c(c1-c1ccc(Br)s1)CCCC2	-8.4%	-4.7	-4.1%	-11.9	0.0%	?	·
Cc1ccc(CC(=O)NCc2ccc3c(c2)OCO3)cc1	-2.0%	21.8	-4.6%	34.4	-1.1%	·	·
